± gives the standard deviation.
The sequences below were run on MILI (PIWIL2) piRISC loaded with piRNA #1 (26 nt) (assay: pre-steady-state target cleavage rate (min^-1); guide: piRNA #1 5'p-UGAGGUAGUAGGUUGUAUAGUAUCCA; MIWI and MILI are mouse PIWI proteins and EfPiwi is from a freshwater sponge; tags in brackets are library labels; higher = faster piRNA-guided slicing of the target). Conditions: auxiliary factor: 500 nM mouse GTSF1.
Summary of the method: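 Cleave-'n-Seq: 1 nM active affinity-purified piRISC with one synthetic guide and 0.1 nM transcribed, DNA-blocked target RNA library were mixed, with or without 500 nM GTSF1 partner protein, in HEPES–potassium acetate buffer at 33 °C for 0–8 or 0–960 min. Uncleaved targets were sequenced and normalised to depth and to weakly complementary targets, three trials were pooled, and k3 was capped at 0.0001 min^-1. The pre-steady-state cleavage rate was fitted […].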

Sequence	pre-steady-state target cleavage rate
GGAGUCGAUACUUUACAACCUACUACCUCA	0.185 ± 0.009
GGAGACCUAUGAUUACAACCUACUACCCUCA	0.00361 ± 0.0029
GGAGUGGAUACUAUACAACCUACUUGGUCA	< 0.0001
GGAGACGAUACUUUAGAACCUACUACCUCA	0.16 ± 0.01
GGAGACCUAUGUUUACAAGCUACUACCUCA	0.0793 ± 0.017
GGAGACCUAUCUAUACGACCUACUACCUCA	0.0198 ± 0.0044
GGAGACCUAUGUAUACAAGCUACUACGUCA	0.0451 ± 0.009
GGAGACCUUACUAUACAACGUUCUACCUCA	0.00546 ± 0.0015
GGAGAGGAAACUAUAGAACCUACUACCUCA	0.178 ± 0.018
GGAGACCUUACUUUACAAGCUACUACCUCA	0.232 ± 0.013
GGAGACCUAUCUAUACAACCUACUUCCUGA	0.0608 ± 0.018
GGAGACCUAUGAAUACAACAUACUACCUCA	0.00332 ± 0.0021
GGAGACGAUACUAGACAACCUACUACCUCA	0.171 ± 0.013
GGAGAGGAUACUAUACAACCUACUACAUCA	0.0431 ± 0.0077
GGAGACGAUACUUUACAACCUACUAGCUCA	0.0695 ± 0.013
GGAGACCUAACUAUACAAGCUACUACCACA	0.309 ± 0.029
GGAGACCUAUGAAUACAACCUACUACCCCA	0.00425 ± 0.0034
GGAGAGGAUACUAUACACCUACUACCUCA	0.0354 ± 0.0068
GGAGACCUUAGUAUACAACCUACUUCCUCA	0.0515 ± 0.014
GGAGACCUAACUAUACAUCCUACUAGCUCA	0.162 ± 0.042
GGAGACCUAUGAAAACAAGCUACUACCUCA	0.00917 ± 0.0021
GGAGACCUAUCAAUACAAGCUACUACCUCA	0.108 ± 0.013
GGAGACCAUACAAUUCAACCUACUACCUCA	0.13 ± 0.013
GGAGACCUAUCUAUACAAGGAUGAUGGAGA [g13:g20:cont:t1A]	< 0.0001

Reference: the supplement of paper PMC10338343
